Test results from ChEMBL document CHEMBL3988442, “University of Dundee, Small-Polar-MMV Screening Library” (2021).
In all, about 69,000 compounds went through this assay and about 1,000 (1.4%) showed an effect of 50% or more. Shown is part of a subset that was picked to be rich in strong results.

Test system: Leishmania donovani
Test: Leishmania intramacrophage assay
Type: functional, organism-based
Parameters: scale not given: in the data most compounds retested in dose-response had high values

Cc1noc(C)c1CN1CC[C@H]2C[C@@H](c3nccs3)O[C@@H]2C1
Percent Effect (30 µM, 30.03 µM): 15.1%

Cc1cccc(C)c1NC(=O)CNC(C)Cc1ccsc1 (centres undefined)
Percent Effect (30.3 µM, […]): 11.71%

Cc1cc(N2CCC(NC(C)Cc3ccsc3)CC2)nc(C)n1 (centres undefined)
Percent Effect (30.3 µM, […]): 70.01%

CC(Cc1cccc(F)c1)NCc1cnc(N2CCN(C)CC2)nc1 (centres undefined)
Percent Effect (30.3 µM, […]): 97.99%

Cc1cccc(-c2ncc(CNC(C)Cc3ccncc3)cn2)c1 (centres undefined)
Percent Effect (30.3 µM, […]): -22.9%

Cc1ccc(N2CCC3(CN(CCO)CCC3(F)F)C2)nn1.O=C(O)C(F)(F)F (centres undefined)
Percent Effect (30.3 µM, […]): 39.18%

Cc1cc(CC(C)NC2CCSCC2)[nH]n1 (centres undefined)
Percent Effect (30.3 µM, […]): 3.441%

Cc1oncc1C(=O)N1CC[C@H]2[C@H](C[C@@H](CN3CCCC3)N2C)C1.O=C(O)C(F)(F)F.O=C(O)C(F)(F)F
Percent Effect (30.3 µM, […]): 25.5%

COc1cccc(Cn2cc(C3=CCN(CCO)CC3)cn2)c1
Percent Effect (30.3 µM, […]): 22.79%

c1ccc(-c2ncc(CN3CCC4(CCNCC4)C3)cn2)cc1
Percent Effect (30.3 µM, […]): 24.37%

Oc1cccc2ccc(CN3CCC4(CCNCC4)C3)nc12
Percent Effect (30.3 µM, […]): 61.55%

CC(C)CN1CCC2(COCc3cnc(-c4ccccc4)nc32)C1.O=C(O)C(F)(F)F (centres undefined)
Percent Effect (30.3 µM, […]): 36%

Fc1cnc(N2CCCC3(CCN(Cc4ccoc4)C3)C2)nc1.O=C(O)C(F)(F)F.O=C(O)C(F)(F)F (centres undefined)
Percent Effect (30.3 µM, […]): 13.62%

Cc1ccc(CN2CCO[C@H]3[C@@H](OCc4cccnc4)CC[C@@H]32)o1.O=C(O)C(F)(F)F.O=C(O)C(F)(F)F
Percent Effect (30.3 µM, […]): 19.54%

CCc1ncc(CN(CCc2ccccc2)Cc2cccs2)cn1.O=C(O)CC(O)(CC(=O)O)C(=O)O
Percent Effect (30.3 µM, […]): -1.419%

Cc1ccc(O[C@@H]2C[C@H]3CN(C(=O)Cc4ccccn4)CCN3C2)cc1.O=C(O)C(F)(F)F.O=C(O)C(F)(F)F
Percent Effect (30.3 µM, […]): 11.94%

COCCN1C[C@@H]2CN(Cc3cccc(C)n3)C[C@@H]2C1=O.O=C(O)C(F)(F)F
Percent Effect (30 µM, 30.03 µM): 25.64%

O=C(O)C(F)(F)F.O=C(O)C(F)(F)F.c1cncc(OC[C@@]23CCO[C@@H]2CCN(Cc2cccs2)C3)c1
Percent Effect (30.3 µM, […]): 13.49%

CCOC(=O)N1CCC(NC(C)Cc2cc(C)n[nH]2)CC1 (centres undefined)
Percent Effect (30.3 µM, […]): 11.64%

OCCN1CCC(F)(F)C2(CCN(c3cccnc3)C2)C1 (centres undefined)
Percent Effect (30.3 µM, […]): 51.95%

Cc1cccc(-c2ncc(CNC(C)Cc3ncccc3C)cn2)c1 (centres undefined)
Percent Effect (30.3 µM, […]): -19.51%

COCC1CC2(CCN(CC3CC3)CC2)CN1Cc1ccccn1.O=C(O)C(F)(F)F.O=C(O)C(F)(F)F (centres undefined)
Percent Effect (30.3 µM, […]): 40.82%

FC1(F)CCNCC12CCN(c1cccnc1)C2.O=C(O)C(F)(F)F.O=C(O)C(F)(F)F (centres undefined)
Percent Effect (30.3 µM, […]): 9.392%

CCS(=O)(=O)NC[C@]12COC[C@H]1CN(Cc1cccnc1OC)C2.O=C(O)C(F)(F)F.O=C(O)C(F)(F)F
Percent Effect (30.3 µM, […]): -3.146%

O=C(O)C(F)(F)F.O=C1Nc2ccccc2C12CCN(Cc1nccs1)CC2
Percent Effect (30.3 µM, […]): 18.81%

Fc1cnccc1CN1CCC2(CCNCC2)C1
Percent Effect (30.3 µM, […]): 25.89%

Cl.Cl.Fc1ccc2c(c1)C1(CCNCC1)CC2NC1CC1 (centres undefined)
Percent Effect (30.3 µM, […]): 27.52%

COc1ccc(-n2nnnc2C2(NCc3ccco3)CCCCC2)cc1
Percent Effect (30.3 µM, […]): -17.59%

Cc1cc(CC(C)NC2CCN(CC(C)C)CC2)[nH]n1 (centres undefined)
Percent Effect (30.3 µM, […]): 19.46%

Cc1cc(N2CCC(NC(C)Cc3ccsc3)CC2)nc(N)n1 (centres undefined)
Percent Effect (30.3 µM, […]): 71.35%

CC(C)N(C)Cc1cncc2c1CCN(Cc1cccs1)C2.Cl.Cl.Cl
Percent Effect (30.3 µM, […]): 7.349%

Cl.Cl.O=c1[nH]c2ncccc2n1C1CCNCC1
Percent Effect (30.3 µM, […]): 13.74%

COc1ccccc1CCN(C)Cc1nc(N)nc(N(C)C)n1
Percent Effect (30.3 µM, […]): 17.72%

Cc1ccc(CN2C[C@@H]3[C@@H](C2)OCC(=O)N3Cc2ccncc2)s1.O=C(O)C(F)(F)F.O=C(O)C(F)(F)F
Percent Effect (30.3 µM, […]): 15.08%

O=C(O)C(F)(F)F.O=C(O)C(F)(F)F.O=C1[C@H]2CN(Cc3ccncc3)C[C@H]2CN1c1ccsc1
Percent Effect (30.3 µM, […]): 21.46%

Cn1ncc2c(N3CCCC4(CCNC4)C3)nc(C(C)(C)C)nc21 (centres undefined)
Percent Effect (30.3 µM, […]): 88.19%

CCCc1nc(N2CCCC3(CCNC3)C2)c2cnn(C)c2n1 (centres undefined)
Percent Effect (30.3 µM, […]): -7.107%

Cn1ncc2c(N3CCCN4CCC[C@H]4C3)nc(C(C)(C)C)nc21
Percent Effect (30.3 µM, […]): -35.36%

O=C(N1CCCO1)[C@@]12CCO[C@@H]1CCN(Cc1cccnc1)C2.O=C(O)C(F)(F)F.O=C(O)C(F)(F)F
Percent Effect (30.3 µM, […]): 13.9%

CCO[C@H]1CN(CC2CC2)[C@@H]2CCCO[C@H]12.O=C(O)C(F)(F)F
Percent Effect (30.3 µM, […]): 13.63%

Cc1ncsc1CN1C[C@@H]2CCCO[C@@H]2[C@H](Nc2ccccn2)C1.O=C(O)C(F)(F)F.O=C(O)C(F)(F)F
Percent Effect (30.3 µM, […]): -3.269%

COc1cc2nc(NCc3ccc(C)nc3)nc(N)c2cc1OC
Percent Effect (30.3 µM, […]): 62.6%

COc1cc(CNCC(O)c2ccccc2F)cc2c1OCO2 (centres undefined)
Percent Effect (30 µM): 34.29%

Cc1nc(CN2C[C@@H]3CN(C(=O)c4ccncc4)C[C@@H]3C2)cs1
Percent Effect (30.3 µM, […]): -18.13%

Cc1ccc(C(=O)N2C[C@H]3CNC[C@H]3C2)cn1
Percent Effect (30.3 µM, […]): -11.07%

Cc1ccc(C(=O)N2C[C@H]3CN(Cc4csc(C)n4)C[C@H]3C2)cn1
Percent Effect (30.3 µM, […]): 58.41%

O=C(NC[C@]12COC[C@H]1CN(Cc1cccnc1)C2)c1ccno1.O=C(O)C(F)(F)F.O=C(O)C(F)(F)F
Percent Effect (30 µM, 30.03 µM): 19.24%

Cc1ccccc1-n1nc(C)c(CN(C)C(C)Cc2ccccn2)c1C.O=C(O)CC(O)(CC(=O)O)C(=O)O (centres undefined)
Percent Effect (30.3 µM, […]): 17.55%

CC(C)(O)c1cn(C[C@H]2C[C@@H]3CCN2C[C@@H]3C(=O)N2CCOCC2)nn1
Percent Effect (30.3 µM, […]): 75.59%

CC(C)(C)c1cn(C[C@H]2CC3CCN2C[C@@H]3C(=O)N2CCOCC2)nn1 (some centres undefined)
Percent Effect (30.3 µM, […]): -15.57%

COCc1cn(C[C@H]2C[C@@H]3CCN2C[C@@H]3C(=O)N2CCOCC2)nn1
Percent Effect (30.3 µM, […]): -19.8%

CN(C)CCN1CCN(Cc2cccs2)Cc2cccnc21.O=C(O)C(F)(F)F.O=C(O)C(F)(F)F.O=C(O)C(F)(F)F
Percent Effect (30.3 µM, […]): -2.293%

CN(CC1Cc2ccccc2CN1C)C(=O)Cc1cccs1 (centres undefined)
Percent Effect (30.3 µM, […]): 58.51%

CN(C)[C@@H]1CN(C(=O)Cc2cccs2)[C@@H]2CCCO[C@H]12.O=C(O)C(F)(F)F
Percent Effect (30.3 µM, […]): -12.28%
